Source: PubChem (several laboratories)
NTR1 agonist: agonists of human NTR1, primary screen, imaging, U2OS cells, beta-arrestin-GFP, high content; 0.17% of 330,000 active; NTR1-U2OS beta-arrestin-GFP spot imaging, agonist mode; activation, % at 20 µM;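 active = activation at or above 40% of the spot to cytoplasm intensity ratio, with at least 20 cells analyzed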
MEKK2wt PB1 HTS: modulators of MEK5 binding to wildtype MEKK2, primary screen, biochemical, multiplex bead flow cytometry, Alexa488-MEK5; Mitogen-activated protein kinase kinase kinase 2 (Homo sapiens), Q9Y2U5; Alexa488-MEK5 binding to MEKK2 WT; actives lie on both sides; AID 1531, 2009; binding response (% of control), % at 10 µM; 1.1% of 290,000 active; in the data active = binding response below about 67% or above about 130%
ANO1 activ: TMEM16A chloride channel activators or potentiators, primary screen, cell-based, HTS | HEK293 TMEM16A/YFP-H148Q/I152L, iodide quench fluorescence; stronger effect = lower value | B-score at 10 µM | 0.3% of 340,000 active | Anoctamin-1 (Mus musculus), Q8BHY3;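 active = fluorescence-ratio B-score plate-corrected deviation score at least 3 library SD below zero, with starting fluorescence score within 5 deviations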;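 also: channel opened by trigger with iodide after compound preincubation; score built on the fluorescence ratio of max minus min over baseline; more negative score means more quench and so TMEM16A activation or potentiation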
MEKK2mut PB1 HTS: MEK5 binding signal on mutant MEKK2 PB1, primary screen, biochemical, multiplex bead flow cytometry, Alexa488-MEK5 | 0.35% of 290,000 active | Alexa488-MEK5 binding to MEKK2 mutant | percent response, % at 10 µM | AID 1530, 2009; in the data active = percent response above about 24%, passing the limit was not always enough
MEKK3 PB1 HTS: modulators of MEKK3-MEK5 PB1 binding, primary screen, biochemical, wildtype MEKK3, multiplex bead flow cytometry, Alexa488-MEK5 | 1.4% of 290,000 active | binding response (% of control), % at 10 µM | Mitogen-activated protein kinase kinase kinase 3 (Homo sapiens), Q99759 | AID 1529, 2009 | bead-based flow cytometry, Alexa488-MEK5 binding to MEKK3; actives lie on both sides; 0 = blocked by unlabeled MEK5, 100 = vehicle;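 active = binding response more than 3 SD above or below the average of its plate-row segment, actives on both sides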;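 also: Alexa488 bead fluorescence after subtracting the streptavidin-only scavenger bead signal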
Target sequence (Q99759 whole entry, looked up): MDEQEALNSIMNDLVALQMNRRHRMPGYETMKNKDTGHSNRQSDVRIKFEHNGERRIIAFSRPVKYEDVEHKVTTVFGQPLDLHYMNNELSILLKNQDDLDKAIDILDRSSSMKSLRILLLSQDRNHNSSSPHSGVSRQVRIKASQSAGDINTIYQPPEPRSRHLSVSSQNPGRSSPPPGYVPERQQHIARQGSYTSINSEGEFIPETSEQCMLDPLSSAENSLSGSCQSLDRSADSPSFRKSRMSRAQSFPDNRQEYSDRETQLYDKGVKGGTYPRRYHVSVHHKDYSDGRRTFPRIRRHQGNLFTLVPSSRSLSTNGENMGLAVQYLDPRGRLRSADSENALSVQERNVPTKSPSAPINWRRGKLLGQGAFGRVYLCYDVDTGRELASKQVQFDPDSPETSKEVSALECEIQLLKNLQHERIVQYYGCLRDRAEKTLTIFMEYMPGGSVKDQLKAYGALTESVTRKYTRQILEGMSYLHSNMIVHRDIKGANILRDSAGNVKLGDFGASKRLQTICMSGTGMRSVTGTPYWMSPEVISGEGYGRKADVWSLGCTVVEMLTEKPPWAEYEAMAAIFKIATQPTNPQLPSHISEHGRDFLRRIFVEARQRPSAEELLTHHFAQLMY
ANO1 block: TMEM16A chloride channel inhibitors, primary screen, cell-based, HTS. AID 588511, 2011. HEK293 TMEM16A/YFP iodide influx fluorescence, ionomycin. normalized B-score (activity score, 25-100; higher = stronger inhibition) at 10 µM. 1.2% of 310,000 active. Anoctamin-1 (Mus musculus), Q8BHY3;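 active = ratio plate-corrected score three or more library SD toward inhibition, starting fluorescence score within five deviations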;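 also: score derived from kinetic fluorescence span divided by baseline fluorescence per well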
MEKK2wt confirm: modulators of MEK5 binding to wildtype MEKK2, confirmation, biochemical, single concentration, multiplex bead flow cytometry; shares compounds with MEKK3 PB1 HTS; 2.4% of 5,900 active; Alexa488-MEK5 binding to MEKK2 WT; actives lie on both sides; binding response (% of control), % at 10 µM; in the data active = binding response below about 16% or above about 210%; inactive = in between
MEKK2mut-MEK5: mutant MEKK2 PB1-MEK5 binding signal retest – biochemical, single concentration, multiplex bead flow cytometry, confirmation; shares compounds with MEKK3 PB1 HTS; Alexa488-MEK5 binding to MEKK2 mutant; percent response, % at 10 µM; 2% of 5,900 active; AID 1893, 2009; in the data active = percent response mostly above about 71%, no sharp cut-off; inactive = mostly below about 38%;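 also: higher means compound restores mutant binding toward wildtype level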
MEKK3-MEK5 inh: MEKK3 wild-type PB1 binding to MEK5, inhibitors, confirmation, biochemical, bead multiplex flow cytometry, single concentration, wildtype. shares compounds with MEKK3 PB1 HTS. Alexa488-MEK5 binding to MEKK3; stronger effect = lower value. binding response (% of control), % at 10 µM. 1.8% of 5,900 active;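 active = binding response below 72% of control, or above a set upper limit, though filed actives all read lower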
A number is an active result; – = inactive; · = no result shown; [ ] = another dose, or the depositor's remark. In the library only some 3.4% were active in any assay of this set; here they are far more common.

SMILES	NTR1 agonist	MEKK2wt PB1 HTS	ANO1 activ	MEKK2mut PB1 HTS	MEKK3 PB1 HTS	ANO1 block	MEKK2wt confirm	MEKK2mut-MEK5	MEKK3-MEK5 inh
COc1ccc2cc(/C=N/O)c(Cl)nc2c1	–	–	–	–	67.0[inhibitor]	–	–	–	–
Cc1ccc(SCc2ccc(C(=O)N3CCCC3)cc2)cc1	–	–	–	–	–	–	·	·	·
CCC(=C(c1ccc(OC)cc1)c1ccc(OC)cc1)c1cn(CC(O)CN(CCO)CCO)c2ccccc12 (centres undefined)	–	149	–	–	–	–	–	–	–
Cc1ccc(N(C)C(=O)C2CCCN2S(=O)(=O)c2ccc3c(c2)n(C)c(=O)c(=O)n3C)cc1 (centres undefined)	–	–	–	–	57[inhibitor]	–	–	–	–
COc1ccc(Cl)cc1C(=O)Nc1ccc(S(N)(=O)=O)cc1	–	–	–	–	–	–	·	·	·
O=C(Nc1ccc(Cl)c(C(F)(F)F)c1)c1ccncc1	–	5.0[inhibitor]	–	–	2.0[inhibitor]	–	–	–	–
Cc1cc(Cl)c(S(N)(=O)=O)cc1OCC(=O)NC1CCCCC1	–	–	–	–	–	–	·	·	·
Cc1ccc(S(=O)(=O)Nc2cccc(C(=O)NCCCn3ccnc3)c2)cc1F	–	·	–	·	·	–	·	·	·
CC(C)(C)C1CCC2(CC1)C(Nc1cccc(C(F)(F)F)c1)=NC(=S)N2CC#N (centres undefined)	–	3.0[inhibitor]	–	–	2.0[inhibitor]	–	–	–	–
COc1ccc(C(=O)NC(C(=O)NCC2(N3CCCCC3)CCCCC2)C(C)C)cc1 (centres undefined)	–	·	–	·	·	·	·	·	·
CCOC(=O)c1cc(C)sc1/N=C/C1=C(O)CCCC1=O	–	–	–	–	131.0	–	–	–	–
CCOC(=O)c1nc2ccccc2s1	–	2.0[inhibitor]	–	–	2.0[inhibitor]	–	–	–	–
CC(=O)N(Cc1c(C#N)c2ccccc2n1C)c1ccccc1	–	–	–	–	–	–	·	·	·
Cn1c2c(c(=O)n1-c1ccccc1)CSCC2	–	·	–	·	·	–	·	·	·
CC1(c2nnc(-c3ccncc3)o2)CC(c2ccc(F)cc2)=NO1 (centres undefined)	–	–	–	–	–	–	·	·	·
COc1ccc(Cl)cc1NC(=O)NC1CCCCC1	–	–	–	–	81[inhibitor]	–	–	–	–
CCC1(CC)C(=O)C2=C3C1[C@H](C(=O)OC)CC(C(=O)OC)C[C@H]3[C@H]1C(=O)N(c3ccccc3)C(=O)[C@H]1[C@H]2C (some centres undefined)	–	–	–	–	57[inhibitor]	–	–	–	–
N#CC1(C#N)C(c2ccccc2)OC23CCCCC2C1(C#N)C(=N)O3 (centres undefined)	–	–	–	–	140	–	–	–	–
CC(=O)c1cccc(N/C=C\C(=O)c2ccc(C)cc2)c1	·	–	–	–	135	–	–	–	–
O=C(O)/C=C/C(=O)N1CCN(c2cccc(Cl)c2)CC1	–	–	–	–	129	–	–	–	–
O=C(c1ccc(Cl)cc1)N(Cc1ccco1)C1CCS(=O)(=O)C1 (centres undefined)	–	1.0[inhibitor]	–	–	2.0[inhibitor]	–	–	–	–
O=C(NNC(=O)c1cccnc1SCc1cccc([N+](=O)[O-])c1)c1ccc(F)cc1	–	–	–	–	–	–	·	·	·
Cc1c(C(=O)Nc2ccc(F)cc2)cn2c(nc3ccccc32)c1C#N	–	–	–	–	–	–	·	·	·
CCOc1cccc(CNCc2ccc(C(=O)O)cc2)c1	–	–	–	–	50[inhibitor]	–	–	–	–
CCc1ccc(OCC(=O)N/N=C(\C)c2ccc3c(c2)OCCO3)cc1	–	–	–	–	131	–	–	–	–
SMILES	NTR1 agonist	MEKK2wt PB1 HTS	ANO1 activ	MEKK2mut PB1 HTS	MEKK3 PB1 HTS	ANO1 block	MEKK2wt confirm	MEKK2mut-MEK5	MEKK3-MEK5 inh
CN(C(=O)CSc1nnc(-c2ccccc2)o1)c1c(N)n(Cc2ccccc2)c(=O)[nH]c1=O	–	–	–	–	–	–	·	·	·
CC(=O)N1CCN(S(=O)(=O)c2cccc(C(=O)Nc3ccccc3N3CCCC3)c2)CC1	–	·	–	·	·	–	·	·	·
CCCCc1c(C(=O)O)cc(OC)cc1C(=O)O	–	–	–	–	–	–	·	·	·
Cc1ccccc1OCC(=O)OC(C)CN1CCN(C)CC1 (centres undefined)	–	–	–	–	69.0[inhibitor]	–	–	–	–
CCOc1ccc2nc(N(CCN(C)C)C(=O)c3ccc4c(c3)CCCC4)sc2c1	–	152	–	25	–	–	–	–	–
O=C(NCCC1CCCCN1S(=O)(=O)c1cccs1)C(=O)Nc1ccc(F)cc1 (centres undefined)	–	·	–	·	·	–	·	·	·
Brc1ccc2[nH]c3c(N4CCc5ccccc5C4)ncnc3c2c1	–	150	·	–	–	–	–	–	–
O=C1C(Cl)=C(N2CCC(C(=O)O)CC2)C(=O)c2ccccc21	–	–	–	–	–	–	·	·	·
O=C(CN(c1ccccc1)S(=O)(=O)c1ccc(F)cc1)NC1CCS(=O)(=O)C1 (centres undefined)	–	–	–	–	–	–	·	·	·
O=c1o[nH]c(-c2ccccc2)c1C1=NCCCCC1	–	–	–	–	73[inhibitor]	–	–	–	–
c1ccc(CCNc2ccnc3cc4ccccc4cc23)cc1	·	210	–	97	–	·	–	–	–
CCOC(=O)/C(=N\Nc1ccc(Br)cc1)N1CCN(c2ccccc2OC)CC1	·	–	–	–	–	·	·	·	·
CC(C(=O)N1CCc2ccccc21)n1cnc2c1c(=O)n(C)c(=O)n2C (centres undefined)	–	·	–	·	·	·	·	·	·
